Eight compounds from PubChem BioAssay (NCI) can be followed below.

About 83,000 compounds went through this panel and 20% of them were active in at least one assay; those are over-represented in the sample as a whole.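 Interpretation: 100, growth as untreated; towards 0, rising growth inhibition; 0, no net growth; 0 to -100, cell death. Compounds scoring below 10 were considered active.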 A number with no mark means an inactive call. Active and inactive are the calls of the source.

Among the test systems are EKVX NSCLC; SN12C renal; UO-31 renal; ACHN renal; CAKI-1 renal; A498 renal; CCRF-CEM leukemia; MOLT-4 leukemia; SR leukemia; RPMI-8226 leukemia; OVCAR-8 ovarian; OVCAR-5 ovarian; SK-OV-3 ovarian; IGROV1 ovarian; OVCAR-3 ovarian; HS 578T breast; NCI/ADR-RES ovarian; T-47D breast; OVCAR-4 ovarian.
Experiment in all cases: NCI-60 one-dose screen, 48 h (100 = growth as untreated, 0 = no growth, -100 = all killed)
What all share (conditions): 10 µM unless noted

Take `N/C(=N\c1nc2c(Cl)cc(Cl)cc2s1)C(Cl)(Cl)Cl`: the growth in the experiment with EKVX NSCLC was 13.4%; in the experiment on SN12C renal, 77.9%; with UO-31 renal, 45.8%; in the experiment with ACHN renal, -32% (active); with CAKI-1 renal, 5.87% (active); with A498 renal, -44.4% (active). The growth is 83.7% in the experiment with CCRF-CEM leukemia; 82.8% in the experiment with MOLT-4 leukemia; 85.1% in the experiment with SR leukemia; 15.4% in the experiment with RPMI-8226 leukemia; 68.3% in the experiment with OVCAR-8 ovarian; 69.5% in the experiment with OVCAR-5 ovarian. Moreover, the growth was 83.8% in the experiment with SK-OV-3 ovarian; 57.8% in the experiment with IGROV1 ovarian; -9.72% (active) with OVCAR-3 ovarian; 22.1% in the experiment on HS 578T breast; 68.3% with NCI/ADR-RES ovarian; 32.3% with T-47D breast.
Regarding `CCOC(=O)c1c(Nc2ccccc2)nn2c(N)c(C#N)c(-c3ccc(OC)cc3)nc12`, the growth in the experiment with EKVX NSCLC was 69.2%; in the experiment with SN12C renal, 86.6%; in the experiment on UO-31 renal, 76.7%; with ACHN renal, 38.5%; in the experiment with CAKI-1 renal, 52.8%; in the experiment with A498 renal it was 75.5%. The growth with CCRF-CEM leukemia was 89.3%; in the experiment on MOLT-4 leukemia, 94.7%; with RPMI-8226 leukemia it was 88.7%; in the experiment on OVCAR-8 ovarian, 66.1%; in the experiment with OVCAR-5 ovarian it was 101%; with OVCAR-4 ovarian, 35.9%. The growth was 55.9% in the experiment with SK-OV-3 ovarian; 85.5% in the experiment on IGROV1 ovarian; 101% in the experiment on OVCAR-3 ovarian; 19.4% in the experiment on HS 578T breast; 73.3% in the experiment on NCI/ADR-RES ovarian; 61.3% in the experiment on T-47D breast.
As for `Cc1nc(-c2cc3ccccc3oc2=O)ccc1C(=O)/C=C/c1ccccn1`, the growth in the experiment with EKVX NSCLC was 84.3%; in the experiment on SN12C renal, 47.5%; with UO-31 renal, 58%; in the experiment on ACHN renal, 58.7%; in the experiment on CAKI-1 renal it was 60.6%; with A498 renal it was 89.2%. Moreover, the growth is 6.22% (active) with CCRF-CEM leukemia; -12.6% (active) in the experiment on SR leukemia; -36.3% (active) in the experiment with RPMI-8226 leukemia; 69.3% with OVCAR-8 ovarian; 60.7% in the experiment with OVCAR-5 ovarian; 85.2% with OVCAR-4 ovarian. Also, the growth is 116% in the experiment with SK-OV-3 ovarian; 7% (active) in the experiment with IGROV1 ovarian; 46.9% with OVCAR-3 ovarian; 80.3% with HS 578T breast; 77.4% in the experiment on NCI/ADR-RES ovarian; 52.1% in the experiment with T-47D breast.
Take `CCN1CCN(S(=O)(=O)c2oc(-c3ccc(Cl)cc3)nc2C#N)CC1`: the growth in the experiment on EKVX NSCLC was 95.6%; with SN12C renal, 78.7%; with UO-31 renal, 33.2%; in the experiment on ACHN renal, -86.6% (active); with CAKI-1 renal it was 65%; in the experiment on A498 renal, 93.2%. In addition, the growth with CCRF-CEM leukemia was 2.3% (active); in the experiment with MOLT-4 leukemia, 0.374% (active); in the experiment with RPMI-8226 leukemia, 29%; in the experiment with OVCAR-8 ovarian, 85%; in the experiment on OVCAR-5 ovarian it was 94.8%; with OVCAR-4 ovarian, 105%. Also, the growth in the experiment on SK-OV-3 ovarian was 129%; with IGROV1 ovarian it was 7.89% (active); in the experiment on OVCAR-3 ovarian, 41.8%; with HS 578T breast, 105%; with NCI/ADR-RES ovarian it was 96%; in the experiment on T-47D breast, 7.45% (active).
For `CS(=O)(=O)c1ccc(-c2nc3ccccn3c2-c2nc3ccc([N+](=O)[O-])cc3[nH]2)cc1`, the growth was 91% in the experiment on EKVX NSCLC; 94.8% in the experiment with SN12C renal; 77.7% in the experiment with UO-31 renal; 88.6% in the experiment with ACHN renal; 86.2% with CAKI-1 renal; 87.5% in the experiment on A498 renal. Besides, the growth was 101% with CCRF-CEM leukemia; 90.3% in the experiment with MOLT-4 leukemia; 95.2% with SR leukemia; 95.1% with RPMI-8226 leukemia; 94.5% in the experiment with OVCAR-8 ovarian; 97.8% with OVCAR-5 ovarian. Moreover, the growth in the experiment on OVCAR-4 ovarian was 93.2%; in the experiment with SK-OV-3 ovarian, 107%; in the experiment with IGROV1 ovarian, 81%; in the experiment on OVCAR-3 ovarian, 110%; in the experiment with NCI/ADR-RES ovarian, 92.2%; in the experiment with T-47D breast, 91.2%.
`C[C@@H](Nc1c(C#N)cnc2ccc(-c3cnc(N)nc3)cc12)c1ccccc1`: the growth is 4.11% (active) in the experiment with EKVX NSCLC; 11.8% in the experiment with SN12C renal; 4.65% (active) in the experiment with UO-31 renal; 6.57% (active) in the experiment with ACHN renal; 1.83% (active) with CAKI-1 renal; -37.8% (active) in the experiment on A498 renal. The growth is 14% in the experiment on CCRF-CEM leukemia; 7.92% (active) with SR leukemia; -26.9% (active) in the experiment with RPMI-8226 leukemia; 17.1% with OVCAR-8 ovarian; 20.9% with OVCAR-5 ovarian; -2.04% (active) in the experiment with SK-OV-3 ovarian. Further, the growth is -32.6% (active) with IGROV1 ovarian, 9.52% (active) with OVCAR-3 ovarian, 22.5% in the experiment with NCI/ADR-RES ovarian and 3.05% (active) in the experiment with T-47D breast.
As to `CN(C)CCCNc1c2ccccc2nc2c1oc1ccc(Cl)cc12`, the growth in the experiment with EKVX NSCLC was 43.5%; with SN12C renal, 26.6%; in the experiment with UO-31 renal it was 39.5%; in the experiment on ACHN renal it was 17.5%; with CAKI-1 renal, 21.4%; in the experiment with A498 renal it was 7.63% (active). Also, the growth in the experiment on CCRF-CEM leukemia was 24.1%; with MOLT-4 leukemia it was 3.74% (active); in the experiment with SR leukemia it was -30.8% (active); in the experiment on RPMI-8226 leukemia it was 14.4%; in the experiment with OVCAR-8 ovarian, 25.4%; in the experiment on OVCAR-5 ovarian, 51.6%. Further, the growth in the experiment on OVCAR-4 ovarian is 50.6%; with SK-OV-3 ovarian, 57.6%; in the experiment with IGROV1 ovarian it was 25.8%; in the experiment with OVCAR-3 ovarian it was 63.5%; with NCI/ADR-RES ovarian, 22%; in the experiment on T-47D breast, 63.7%.
Turning to `N#Cc1c(-c2ccc(F)cc2)nc2c(C#N)c(Nc3ccccc3)nn2c1N`, the growth in the experiment on EKVX NSCLC is 92.8%; in the experiment on SN12C renal, 97.7%; in the experiment with UO-31 renal, 90.7%; in the experiment on ACHN renal, 105%; with CAKI-1 renal, 90.7%; in the experiment on A498 renal, 66.3%. In addition, the growth was 96.1% in the experiment on CCRF-CEM leukemia; 102% in the experiment on MOLT-4 leukemia; 93.3% with SR leukemia; 104% in the experiment on RPMI-8226 leukemia; 101% in the experiment with OVCAR-8 ovarian; 98.9% in the experiment with OVCAR-5 ovarian. Further, the growth is 117% in the experiment with SK-OV-3 ovarian; 107% in the experiment with IGROV1 ovarian; 106% in the experiment with OVCAR-3 ovarian; 99.6% in the experiment with HS 578T breast; 103% with NCI/ADR-RES ovarian; 88.3% in the experiment with T-47D breast.
